# According to ChEMBL document CHEMBL1157539, “Thousands of chemical starting points for antimalarial lead identification” (Nature, 2010):
# How the values were obtained:
# Format in all cases: functional
# Plasmodium falciparum [1] = assay: GSK_TCMDC: Inhibition of Plasmodium falciparum 3D7 in whole red blood cells, using parasite LDH activity as an index of growth. Test compounds present at 2uM
# Plasmodium falciparum [2] = assay: GSK_TCMDC: Inhibition of Plasmodium falciparum Dd2 in whole red blood cells, using parasite LDH activity as an index of growth. Test compounds present at 2uM
# HepG2 = assay: GSK_TCMDC: Percent inhibition of human HepG2 cell line. Test compounds present at 10uM.
Structure (SMILES),Inhibition (Plasmodium falciparum [1]) [%],Inhibition (Plasmodium falciparum [2]) [%],Inhibition (HepG2) [%]
CCc1cn2c3c(cc(C(=O)N[C@@H](Cc4ccccc4)[C@H](O)CNCc4ccccc4)cc13)N(C)S(=O)(=O)CC2.O=CO,98,99,3
O=C(Nc1cc(F)cc(F)c1)N1CCOC(CCN2CCC3(CCc4ccccc43)CC2)(c2ccc(Cl)c(Cl)c2)C1 (stereo not given),100,86,32
Cc1cccc(C(O)CNc2ccnc(Nc3cccc(-c4csc(C)n4)c3)n2)c1 (stereo not given),99,88,29
Cc1ccc(NC(=O)c2ccc(N3CCC(c4ccccc4C)CC3)nc2)cc1.O=C(O)C(F)(F)F,83,72,49
CCOc1cc2ncnc(Nc3ccc(OCc4ccccc4F)c(Cl)c3)c2cc1OCC.Cl,100,74,4
COc1cccc(-c2cccc(NC(=O)C3CCN(Cc4ccc(O)cc4)CC3)c2)c1,97,97,9
CCCc1cc(NCc2ccncc2)nc(Nc2ccc(F)cc2)n1,90,6,9
O=C(Nc1ccc(CCNC2=NCCN2)cc1)Nc1ccc(CCNC2=NCCN2)cc1,90,66,6
CNCCNCc1cccc(-c2cccc(-c3nc4cc(F)ccc4[nH]3)c2)c1.O=C(O)C(F)(F)F,98,15,20
CC(=O)Nc1ccc(C#Cc2ccc(-c3c(C)[nH]c(C)c(Cl)c3=O)cc2)cc1,90,78,0
O=C(Nc1cccc(F)c1)N[C@H]1CCN(CCCCCNC(=O)C2CC2c2ccc(Cl)c(Cl)c2)C1 (stereo not given in full),90,1,41
CCc1cc2c(N)nc(N)nc2nc1-c1ccccc1,91,0,18
COCC(C)n1c(SCC(=O)Nc2cc(C(F)(F)F)ccc2Cl)nc2ccccc2c1=O (stereo not given),97,96,3
CC(=O)Nc1ccc(C2NC(=O)NC(c3ccccc3)=C2c2nc3ccccc3s2)cc1 (stereo not given),93,96,0
COC(=O)c1cccc(NC(=O)NC2CCN(c3ccnc(Nc4cc(OC)c(OC)c(OC)c4)n3)C2)c1 (stereo not given),99,68,7
Cl.O=C(NCCCCN1CCC(c2ccc3c(c2OCCO)CCCC3)CC1)c1ccc(-c2ccc(C(F)(F)F)cc2)cc1,98,38,100
Cc1noc(C)c1-c1ccc2c(Nc3nccc4ccccc34)c(C(N)=O)cnc2c1,100,99,100
Cc1cc(O)c2c3c1C(=O)C=C1C3c3c(c(O)cc(O)c3C(=O)C1(C)C)C2=O (stereo not given),98,46,45
CC(C)N(Cc1cnc(N)c(C#N)n1)c1ccc(Cl)c(Cl)c1,97,63,0
O=C(Nc1ccc(Cn2ncc(N3CCCNCC3)c(Cl)c2=O)cc1)Nc1ccc(-c2ccccc2)cc1.O=C(O)C(F)(F)F,93,51,10
COc1cc2nc(N3CCN(C(=O)c4ccco4)CC3)nc(NCc3ccccc3)c2cc1OC,100,99,16
O=C(NC1CCN(Cc2ccccc2)CC1)c1cccc(-c2cc3cc(Cl)c(Cl)cc3[nH]2)c1.O=C(O)C(F)(F)F,100,86,15
CC(Cc1ccc(C(=O)Nc2ccc(CC(C)NCCc3cccc(Cl)c3)cc2)cc1)NCCc1ccc(C(F)(F)F)cc1 (stereo not given),100,88,98
O=C(CCc1c[nH]cn1)Nc1cccc(-c2cccc(-c3nc4ccccc4[nH]3)c2)c1,100,25,8
CCCn1c(O)nnc1SCC(=O)Nc1cc(Cl)ccc1Cl,88,53,0
Cl.ON=C1CCc2cc(-c3[nH]c(-c4cccc(OCCNCc5ccc(F)cc5)c4)nc3-c3ccncc3)ccc21,89,69,76
Cc1cccc2nc(-c3ccc(-c4ccc(NC(=O)C(=O)c5cccn5C)cc4)cc3)[nH]c12,95,15,40
O=C(Nc1ccc(C(F)(F)F)cc1)c1ccc(S(=O)(=O)NC2CCN(Cc3ccccc3)C2)cc1.O=C(O)C(F)(F)F (stereo not given),100,5,42
CC(=O)Nc1cccc(CNc2cc(C)nc(Nc3ccc(C)cc3)n2)c1,82,23,18
Cc1cccn2c(=O)c3cc(C(=O)NC4CCCCC4)c(=N)n(CCCn4ccnc4)c3nc12,100,8,1
